Screening data (PubChem)
In the library only some 3.2% were active in any assay of this set; here they are far more common.
GALK inh = inhibitors of human galactokinase; P51570; Purified GALK, Kinase-Glo residual ATP luminescence; Potency, µM (titrated, usually from 57.5 µM), for the others: at the highest dose activity change, negative = inhibition, hits mostly inhibitors; 270,000 compounds, 0.007% hits; note: potency is the fitted concentration of half-maximal effect
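The enzyme phosphorylates galactose (100 uM) using ATP (35 uM); inhibition is detected as higher residual ATP, quantified by bioluminescence after 1 h reaction at room temperature, pH 8.0.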
Coupling enz = inhibits coupling enzyme system, counter-screen for aldolase hits; activity change, negative = inhibition, % at 58.2 µM, hits read low; coupling enzyme system counterscreen, AmpLite Red fluorescence; 290,000 compounds, 0.67% hits; in the data active = activity change below about -30%
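Compounds tested against the coupling enzymes alone at 57.5 uM final; readout was AmpLite Red fluorescence (525/598 nm) after 20 min at RT.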
USP1-UAF1 inh = blocks the human USP1/UAF1 deubiquitinase complex | recombinant USP1/UAF1, Ub-Rhodamine cleavage fluorescence | AID 743255 | Potency, µM (highest dose often 57.1 µM), inactives show top-dose activity change, negative = inhibition, most hits filed as inhibitors | 390,000 compounds, 0.23% hits | O94782; note: potency is the fitted concentration of half-maximal effect; nearly all actives have a fitted effect of over 60% in size
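In this screen, compounds sit with the deubiquitinase complex (1nM) for 15 min at room temperature before Ub-Rho is added at 150nM final. Fluorescence rise is then followed for 6 reads every 60 seconds.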
VDR inhibitor = vitamin D3 receptor (human) inhibition; VDR-SRC2-3 peptide fluorescence polarization, 2 h; Potency, µM, for inactives: max response, negative = inhibition, usual class: inhibitors; 400,000 compounds, 0.93% hits; P11473; note: potency is the fitted concentration of half-maximal effect
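FP read-out; VDR + SRC2-3 coactivator peptide; 23 nl compound by pintool; 2 h RT incubation; reagents held at 4 deg C, protected from light.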
USP2a block = USP2a (human) protease inhibition | O75604 | USP2 core, Ub-CHOP2 coupled fluorogenic reporter, 485/531 | Potency, µM (doses to about 38.3 µM), for the others: top-dose activity change, negative = inhibition, hits mostly inhibitors | 330,000 compounds, 0.01% hits | AID 463254;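 note: potency is the fitted concentration of half-maximal effect; plate controls were DMSO wells for no effect and full inhibition by NEM control for full effect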
Target sequence (O75604 whole entry, looked up): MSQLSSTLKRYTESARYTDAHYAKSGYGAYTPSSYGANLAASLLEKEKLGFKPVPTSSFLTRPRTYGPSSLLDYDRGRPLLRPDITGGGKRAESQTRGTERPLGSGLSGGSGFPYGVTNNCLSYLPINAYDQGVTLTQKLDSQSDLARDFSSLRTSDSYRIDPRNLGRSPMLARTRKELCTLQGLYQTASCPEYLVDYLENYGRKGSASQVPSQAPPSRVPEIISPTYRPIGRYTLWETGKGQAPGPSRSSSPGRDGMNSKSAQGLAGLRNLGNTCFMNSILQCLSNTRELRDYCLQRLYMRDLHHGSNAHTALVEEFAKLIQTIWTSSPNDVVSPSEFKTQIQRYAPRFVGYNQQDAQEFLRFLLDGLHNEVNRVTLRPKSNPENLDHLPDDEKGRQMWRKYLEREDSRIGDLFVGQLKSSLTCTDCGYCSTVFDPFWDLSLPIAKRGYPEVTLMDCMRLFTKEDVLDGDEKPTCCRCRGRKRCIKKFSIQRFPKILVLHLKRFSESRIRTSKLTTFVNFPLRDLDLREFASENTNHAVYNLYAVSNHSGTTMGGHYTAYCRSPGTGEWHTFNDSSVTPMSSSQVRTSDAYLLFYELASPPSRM
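USP2 core (10nM final) preincubated 30min RT with compound in 20mM Tris-HCl pH 8.0, 2mM CaCl2, 2mM beta-mercaptoethanol, 0.05% CHAPS; 25nM Ub-CHOP2 plus 25nM reporter substrate added, fluorescence (Ex485/Em531) read after 60min.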
PLK1 PBD inh = blocks phosphopeptide binding to human PLK1 polo-box domain | P53350 | Plk1 PBD binding of FITC phosphopeptide, fluorescence polarization | Potency, µM, without a hit: max response, negative = inhibition, most hits filed as inhibitors | 360,000 compounds, 2.8% hits; note: potency is the fitted concentration of half-maximal effect; series mostly up to about 57 µM; nearly all actives have a fitted effect of over 65% in size
* marks the source's active call; other numbers are inactive results; ? = inconclusive; . = no result shown; ! = not active in a repeat. Unless noted, calls come from the whole dose curve; as a rule, active = well fitted curve in the direction sought with a large enough effect; inconclusive = small, poorly fitted or top-dose-only effect, or another doubt; inactive = no such curve, though single readings can be large; an effect the other way counts as inactive or inconclusive. Unless noted, % is set by controls: 0 for no effect and ±100 for the full control effect.

SMILES	GALK inh	Coupling enz	USP1-UAF1 inh	VDR inhibitor	USP2a block	PLK1 PBD inh
C[C@]12CCC3C(CC[C@H]4C[C@H](O)CC[C@]34C)C1C[C@H](O)[C@@H]2O (some centres undefined)	.	.	-16%	-4%	0%	-10%
N#Cc1ccc(C(=O)N2CCN(c3nc4ccc(F)cc4s3)CC2)cc1	.	.	?	25%	.	.
O=C1NC(=O)C(Nc2ccccc2)C(=O)N1	.	.	-17%	25µM*	.	-25%
COc1cccc(N2C(=O)NC(=O)/C(=C/c3ccc4c5c(cccc35)CC4)C2=O)c1	0%	0	.	.	0%	.
Fc1ccccc1CNC1CN2CCC1CC2 (centres undefined)	10%	3	-6%	?	4%	19µM*
OC(C#CCN1CCOCC1)(c1ccccc1)C1CCCC1 (centres undefined)	-3%	0	6%	11%	0%	-10%
CNC(C)[C@H](O)c1ccccc1 (some centres undefined)	.	-1	.	14%	.	.
COc1ccc(/C=C2/C(=O)NC(=O)N(c3ccc(C)c(C)c3)C2=O)cc1CN1C(=O)c2ccccc2C1=O	-9%	7	-13%	50µM*	0%	4.2µM*
O=[N+]([O-])NC1=NCCN1Cc1ccc(Cl)nc1	.	2	-13%	?	-7%	27µM*
CCCN1CCC[C@@H](c2cccc(O)c2)C1	.	.	-10%	4%	0%	-14%
CCCCCOc1ccc(C)cc1CN(CCCl)CCCl	3%	-5	-6%	-27%	-1%	24µM*
CC1(C)CN(S(=O)(=O)OCC(Cl)(Cl)Cl)C(=O)N1	.	-2	-14%	7%	0%	5%
O=[N+]([O-])c1ccc(NCc2ccccc2)c2nonc12	0%	-12	22µM*	-7%	?	0.84µM*
O=[N+]([O-])NC1=NCN(Cc2ccco2)CN1Cc1ccco1	2%	-1	-4%	?	-1%	27µM*
c1ccc(SSc2ccccc2)cc1	2%	5	-33%	32µM*	2%	1.1µM*
COc1ccc2nc(/N=C/c3c(O)n(-c4cccc(Cl)c4)c(=O)[nH]c3=O)sc2c1	1%	7	-6%	50µM*	0%	-30%
CSc1nc(N)c(N=Nc2ccc([As](=O)(O)O)cc2)c(=O)[nH]1	2%	1	-13%	50µM*	4%	11µM*
CC1=NN(c2ccccc2)C(=O)C1/C=C1\C(=O)NC(=O)N(c2ccc(C)c(C)c2)C1=O (centres undefined)	0%	15	-10%	-9%	1%	21µM*
Cc1ccc(CN2CC3CC(C2)c2cccc(=O)n2C3)cc1 (centres undefined)	-3%	1	-17%	0%	1%	-8%
O=C(NCc1nnc(SCC(=O)N2CCN(c3ccccc3)CC2)o1)c1ccco1	-3%	-1	-11%	-14%	3%	27µM*
CC1=C2C(=COC(C)C2C)C(=O)C(C(=O)O)=C1O (centres undefined)	.	-36*	.	?	.	.
COc1ccc(N2C(=O)NC(=O)/C(=C\c3ccccc3[N+](=O)[O-])C2=O)cc1	5%	1	-22%	50µM*	3%	12µM*
O=C1NC(=O)N(c2ccccc2)C(=O)/C1=C\c1ccc([N+](=O)[O-])o1	-5%	-6	.	.	4%	.
Clc1cccc(N2CCNCC2)c1Cl	0%	-3	-16%	-10%	-1%	-4%
O=C(CCc1ccccc1)N1Cc2cc(N3CCCCC3)ccc2-n2nncc2C1	.	.	.	.	.	-13%
SMILES	GALK inh	Coupling enz	USP1-UAF1 inh	VDR inhibitor	USP2a block	PLK1 PBD inh
O=C(O)COc1nc(Cl)c(Cl)cc1Cl	.	-3	.	-16%	.	.
CN1CCc2cc3c(cc2[C@@H]1O)OCO3	.	2	.	-5%	.	.
CC(=O)OC1C(=O)[C@]2(C)C(O)CC3OC[C@]3(OC(C)=O)C2[C@@H](OC(=O)c2ccccc2)[C@]2(O)CC(O)C(C)=C1C2(C)C (some centres undefined)	.	2	.	13%	.	.
COP(=S)(OC)Oc1nc(Cl)c(Cl)cc1Cl	.	4	.	4.5µM*	.	.
Cc1ccccc1-n1c(O)c(/C=C/C=Nc2ccccc2)c(=O)[nH]c1=O	-1%	-3	32µM*	7%	?	74%
CCc1ccc(CNCCc2c[nH]c3ccccc23)cc1	-7%	0	-21%	-3%	0%	1%
COc1ccc(OC)c(C2=NS(=O)(=O)N(C)C(C(=O)N3CCC4(CC3)OCCO4)=C2)c1	-1%	0	-22%	-23%	0%	30µM*
N#CC(C#N)=Cc1ccc(O)c(O)c1	.	7	-11%	50µM*	8%	-6%
Cc1ccc(OP(=O)(NC(C)c2ccccc2)Oc2ccc(C)cc2)cc1 (centres undefined)	5%	-4	-25%	14%	-1%	-6%
CCC(C)C(=O)OC1C2CC3=C4CC(=O)OC(c5ccoc5)[C@]4(C)CCC3[C@@](C)(C2=O)C(CC(=O)OC)C1(C)C (some centres undefined)	.	-2	.	40µM*	.	.
COC(=O)N(c1ccccc1)P1(=S)OCCO1	1%	-2	-16%	?	0%	12µM*
CCC(=O)c1cn(Cc2ccccc2)c2ccccc12	-1%	-2	-12%	11%	-1%	-1%
CC1=Nc2ccccc2/C1=C/c1c(O)n(C)c(=O)[nH]c1=O	2%	0	-20%	-14%	1%	?
CN1CCc2cc3c(c4c2C1Cc1ccccc1-4)OCO3 (centres undefined)	-9%	-35*	?	-5%	0%	-21%
CC(C)=CCCC1(C)C=Cc2c(O)c3c(c(CC=C(C)C)c2O1)OC12C(CC4CC1C(C)(C)OC2(C/C=C(/C)C(=O)O)C4O)C3=O (centres undefined)	.	0	.	50µM*	.	.
C=CCc1c(C)[nH]c(=S)c(C#N)c1C	6%	-1	-8%	?	4%	24µM*
CN1CC(C(=O)c2ccc(Cl)cc2)C(c2ccc(Cl)cc2Cl)C1 (centres undefined)	0%	-2	-20%	-9%	3%	5%
COc1ccccc1-n1c(-c2ccc(C)cc2)nc2ccccc2c1=O	-1%	-1	-14%	7%	2%	-1%
Cc1noc(C(=O)Nc2sc3c(c2C#N)CCC3)c1Cl	1%	-20	-7%	-5%	1%	24µM*
Cc1ccc2c(c1)NP(=S)(Oc1ccccc1)N2 (centres undefined)	.	.	-13%	-12%	.	?
CCCC(=O)c1c(O)[nH]c(=O)[nH]c1=O	1%	2	-5%	-9%	1%	-9%
